Holding throughout (test): NCI-60 one-dose screen, 48 h (100 = growth as untreated, 0 = no growth, -100 = all killed)
Common to all, as to settings: 10 µM unless noted

Test [1] deals with SR leukemia.
Test [2] relates to RPMI-8226 leukemia.
Test [3] deals with OVCAR-8 ovarian.
Test [4] relates to OVCAR-5 ovarian.
Test [5] deals with OVCAR-4 ovarian.
Test [6] concerns SK-OV-3 ovarian.
For test [7], the system named is IGROV1 ovarian.
Test [8] concerns OVCAR-3 ovarian.
Test [9] concerns HS 578T breast.
The subject of test [10] is NCI/ADR-RES ovarian.
Test [11] concerns T-47D breast.
For test [12], the system named is BT-549 breast.
Test [13] concerns MDA-MB-435 melanoma.
Test [14] has as its system SW-620 colon.
In test [15] the test system is MCF7 breast.
In test [16] the test system is HCT-116 colon.
In test [17] the test system is HCC-2998 colon.
Test [18] relates to KM12 colon.

The structures appear in SMILES notation. Compounds without any hit were thinned out: in the full panel of roughly 83,000, 20% have a hit.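 Plates (96-well) were seeded with cells, treated with compound at one concentration, and incubated for 48 hours before percent growth was determined.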 A number with no mark means an inactive call. Active and inactive are the calls of the source. How the source made its calls: active means growth percent below 10; inactive means the rest.

Results on nine compounds are retold here after PubChem BioAssay (NCI).

In the case of `COc1ccc(-c2cc(-c3cccnc3)nc3sc4c(=O)n(-c5ccc(C)cc5)cnc4c23)cc1OC`, the growth is 96.1% in test [1]; 97.6% in [2]; 101% in test [3]; 86.7% in test [4]; 92.3% in test [5]; 99.2% in [6]. Besides, the growth in [7] was 106%; in test [8], 98.8%; in test [9] it was 87.2%; in test [10], 103%; in [11], 98.7%; in test [12], 100%. Besides, the growth in [13] was 98.7%; in test [14] it was 96.2%; in test [15], 97%; in test [16], 99.1%; in test [17] it was 109%; in [18], 101%.

As for `CCN(CC)CCC(=O)c1ccc(OC)c2ccccc12`, the growth in test [1] is -6.8% (active); in [2] it was 8.95% (active); in test [3], 89.6%; in test [4], 91.1%; in test [5], 98.4%; in [6] it was 98.3%. The growth in test [7] was 91.6%; in test [8], 109%; in test [9], 95.9%; in [10], 98.8%; in test [11] it was 29.1%; in test [12], 79.6%. Besides, the growth is 102% in test [13]; 93% in test [14]; 11.9% in test [15]; 88.4% in test [16]; 90.8% in test [17]; 81.8% in test [18].

For the compound `O=C(Nc1nc(-c2ccccc2)cc(-c2ccc(Cl)cc2)n1)c1ccncc1`, the growth is 108% in [1]; 92.3% in test [2]; 100% in test [3]; 104% in [4]; 90.2% in test [5]; 94.6% in [6]. The growth in test [7] is 95.3%; in test [8], 98.6%; in [9] it was 100%; in [10], 89.1%; in test [11], 83%; in [12], 101%. Further, the growth in [13] was 96.8%; in test [14], 90.9%; in test [15] it was 84.6%; in [16], 87.6%; in test [17], 102%; in test [18], 100%.

As for `O=C(CN1CCN(c2cc3c(cc2F)c(=O)c(C(=O)N/N=C/c2ccccc2)cn3C2CC2)CC1)N/N=C\c1ccccc1`, the growth in test [1] was 61%; in test [2], 39.2%; in [3], 73.9%; in [4], 98.6%; in [5], 89.8%; in [6] it was 124%. Besides, the growth in test [7] is 54.4%; in [8], 77%; in test [9], 84.8%; in [10] it was 77.1%; in [11], 92%; in test [12], 65.2%. In addition, the growth in test [13] was 78.6%; in test [14] it was 87.8%; in test [15] it was 53.2%; in test [16], 70.7%; in test [17], 91%.

`CCC(c1ccccc1)C(CC)c1ccc(O)c(O)c1` (configuration not stated): the growth in test [1] is 55.3%; in test [2] it was 102%; in [3], 102%; in test [4], 115%; in test [5], 82.4%; in [6], 112%. The growth was 96.5% in test [7]; 86% in test [8]; 87.1% in test [9]; 96.1% in [10]; 80.5% in [11]; 110% in test [12]. In addition, the growth was 95% in test [13]; 97.3% in test [14]; 98.7% in test [15]; 88.2% in [16]; 97.5% in test [17].

Regarding `CCN(C(=O)CN1CCN(c2cc3c(cc2F)c(=O)c(C(=O)O)cn3C2CC2)CC1)c1nc(-c2ccc(OC)cc2)cs1`, the growth in test [1] is 23.7%; in test [2], 3.09% (active); in test [3] it was 59.6%; in test [4], 92%; in test [5] it was 37.2%; in test [6], 97.1%. Besides, the growth in [7] is 67.4%; in test [8], 6.96% (active); in test [9] it was 81.8%; in [10], 59.3%; in test [11], 78.7%; in test [12], 73.1%. Besides, the growth was 53.2% in [13]; 49% in [14]; 73.9% in test [15]; 40% in [16]; 85.4% in test [17].

As for `CC/C=C\C[C@H](O)C/C=C1/C(=O)C=C[C@@H]1C/C=C\CCCC(=O)NC(C)C`, the growth was -24.9% (active) in test [1]; -5.29% (active) in test [2]; -12.5% (active) in test [3]; 41.6% in test [4]; 35.6% in test [5]; 21.4% in [6]. Moreover, the growth in [7] was 14.8%; in test [8], -6.93% (active); in test [9] it was 46.6%; in [10], 15.9%; in test [11] it was 11.4%; in test [12], 0.828% (active). In addition, the growth was 5.43% (active) in test [13]; 11.7% in test [14]; 14.4% in test [15]; -54.3% (active) in [16]; -55.5% (active) in test [17].

Regarding `O=C(CCCN1CCOCC1)Nc1ccc(Cn2nnc3c2C(=O)c2nnn(Cc4ccc(NC(=O)CCCN5CCOCC5)cc4)c2C3=O)cc1`, the growth is 10.6% in test [1]; 37.5% in test [2]; 38.5% in test [3]; 121% in test [4]; -65.7% (active) in test [5]; 92.1% in [6]. For the same compound, the growth in test [7] was 3.22% (active); in [8], -1.11% (active); in [9], 101%; in [10], 102%; in test [11] it was -16.5% (active); in test [12], 42.6%. Besides, the growth in [13] was -78.9% (active); in test [14] it was 30.2%; in test [15] it was -58.6% (active); in [16], 0.281% (active); in test [17] it was 13.1%; in test [18] it was 65.3%.

On to `C=C1CC[C@@H]2[C@](C)(COC(C)=O)[C@H](OC(C)=O)CC[C@@]2(C)[C@@H]1CC(NCc1ccc(F)cc1)C1=CCOC1=O` (some centres not stated), for which the growth in test [1] was 7.69% (active); in test [2], 1.27% (active); in [3], 18.6%; in test [4] it was 99%; in [5], 30.9%; in [6], 94.3%. The growth was 48.3% in test [7]; 23.7% in [8]; 72.5% in test [9]; 28.3% in [10]; 26.6% in [11]; 28.7% in [12]. Besides, the growth in [13] was 32.7%; in [14] it was 32%; in test [15], 16.6%; in test [16], 33.7%; in test [17], 89.3%.
